Pf apPOL inh: Pf-apPOL inhibitors, biochemical, fluorescence | Plasmodium falciparum apicoplast DNA polymerase (apPOL) | Recombinant Pf-apPOL, molecular beacon fluorescence, 1.5 h | inhibition, % at 10 µM | 210,000 tested, 0.25% active | AID 1794808, 2022
mHTT CaM bind: mutant huntingtin-calmodulin interaction inhibitors – biochemical, AlphaScreen, primary screen | inhibition, % at 15 µM | 190,000 tested, 3.6% active | AlphaScreen His-mHTT/GST-CaM binding, luminescence | P42858;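 also: 0% = both proteins with DMSO and 100% = one protein alone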
The depositor's hits bear a star; . = no result given. Sampled rows, rich in hits. Any-hit rate of the full collection: about 3.5%. Rule as the data show it: active = inhibition above about 50%; inactive = the rest.

SMILES	Pf apPOL inh	mHTT CaM bind
COc1ccc(Cl)cc1/C=C/c1ccc2cccc(O)c2n1	-6.7	52.0*
O=C(NCCCN1CCOCC1)c1cc2nc(-c3ccco3)cc(C(F)(F)Cl)n2n1	-2.2	13.0
Cc1ccc(CNC(=O)N2CCc3nc4cc(-c5ccccc5Cl)[nH]n4c(=O)c3C2)cc1	3.5	52.9*
CCOc1ccccc1NC(=O)C1CCN(S(=O)(=O)c2ccc(Br)s2)CC1	-2.6	-4.0
CCCC1CCC2(CCCN2CCOC(=O)Nc2ccc(Br)cc2)CC1 (configuration not stated)	-9.7	95.9*
CCn1c(N2CCC(C(=O)Nc3cccc(OC)c3)CC2)cc(=O)n(C)c1=O	-0.5	44.1
COC(=O)c1ccc(OCC2c3cc(OC)c(OC)cc3CCN2C(=O)c2ccc(OC)cc2)cc1 (configuration not stated)	-4.1	47.1
CCc1ccc(C2=C/C(=C\c3ccc(C)o3)C(=O)O2)cc1	7.4	69.0*
COCCCNC(=O)CSc1nc2ccsc2c(=O)n1-c1ccc(F)cc1	-4.1	1.0
COCCN1COc2ccc3c(=O)c(-c4ccccc4OC)c(C)oc3c2C1	2.2	-6.6
COc1ccc(CN2CCc3nc(N4CCN(c5ccccc5)CC4)ncc3C2)cc1	0.0	33.0
O=c1c2c([nH]c3ccccc13)CCCC2	3.6	.
COc1ccccc1C(=O)Nc1nnc(/C=C/c2ccccc2)s1	-0.6	-9.5
Brc1ccc2c(c1)C1CC(c3ccco3)=NN1C(c1cccs1)O2 (configuration not stated)	1.2	89.0*
O=C(CSc1ccc(-c2ccccn2)nn1)c1ccc([N+](=O)[O-])cc1	2.4	99.6*
O=[N+]([O-])c1ccc(N2CCOCC2)cc1SCc1ccco1	-5.7	24.5
O=C(c1cc2ccccc2o1)N1CCN(c2ccc(Cl)cc2[N+](=O)[O-])CC1	3.7	57.0*
N#Cc1ccc(S(=O)(=O)N2CCC(Oc3ccc(-n4cnnn4)cc3)CC2)cc1	-7.5	-8.0
O=C(c1cccc(Cl)c1)N1CCc2nc(-c3ccc(F)cc3)ncc2C1	-3.4	-4.6
O=C(c1ccc2c(c1)n(Cc1ccccc1)c(=O)c1ccnn12)N1CCCCC1	-10.7	6.2
Cc1cccc(Nc2nccc(C3CCCN(C(=O)Cc4cccs4)C3)n2)c1 (configuration not stated)	-4.8	62.6*
CCn1c(=N)c(C(=O)NC(C)c2ccccc2)cc2c(=O)n3cccc(C)c3nc21 (configuration not stated)	-5.9	0.0
O=C(CCN1C(=O)SC(=CC=Cc2ccccc2)C1=O)Nc1ccc(O)cc1	-9.1	46.7
CCCC1(CO)CCCN1C(=O)c1ccc2[nH]ccc2c1 (configuration not stated)	-4.6	-1.2
COc1ccccc1NS(=O)(=O)c1ccc2[nH]c3c(c2c1)CCCC3	-0.9	81.2*
SMILES	Pf apPOL inh	mHTT CaM bind
CCC(=O)NCc1csc(C2CCN(C(=O)c3cccc(F)c3)CC2)n1	-3.3	-1.6
COc1cccc(CN2CCc3nc(N4CCCC4)ncc3C2)c1OC	3.5	88.3*
O=C(Nc1nccs1)C1CCN(C(=O)Cn2ccc3ccccc32)CC1	-5.0	-2.9
Cc1ccc(S(=O)(=O)N2CCN(C(=O)c3ccccc3)C2c2ccc(N(C)C)cc2)cc1 (configuration not stated)	-17.4	56.0*
Cc1ccnc(NC(c2ccncc2)c2ccc3ccc(C)nc3c2O)c1 (configuration not stated)	-8.2	90.0*
Cc1cc(C)cc(C(=O)N2CC=C(C(=O)NC3CC3)CC2)c1	-2.2	9.3
CSc1ccc(/C=C(/C#N)C(N)=S)cc1	.	31.2
Cc1ccc(Cn2c(CN3CCC(C(=O)NCc4ccco4)CC3)cc3ccccc32)cc1	2.1	37.9
Cc1ccc(N2NC(=O)/C(=C\c3cccs3)C2=O)cc1Cl	0.5	2.0
Nc1ccc(S(=O)(=O)Nc2cccc3cccnc23)cc1	-2.0	57.0*
CCOc1ccc(-n2c(SC(CC)C(=O)N(CC)CC)nc3n[nH]c(C)c3c2=N)cc1 (configuration not stated)	-2.7	52.0*
O=C(Cc1cccnc1)N1CCC(c2nc(C3CC3)n[nH]2)CC1	8.6	-0.6
O=C(CN1N=C(c2ccc(Cl)cc2)CCC1=O)NCCN1CCc2ccccc2C1	-9.4	52.0*
COc1ncc(C(=O)N2CCN(c3cccc(Cl)c3)CC2)cn1	-0.7	0.0
O=[n+]1c2ccccc2n([O-])c2ccc3ccccc3c21	.	32.3

Compound activity (PubChem)
